Reference: PubChem BioAssay (NCATS)
Results filed as inconclusive are left out. Calls of active or inactive are those of the source. Unless noted, the call rests on the fitted dose curve; in most records, active means well fitted curve in the direction sought with a large enough effect; inconclusive means small, poorly fitted or top-dose-only effect, or another doubt; inactive means no such curve, though single readings can be large; an effect the other way counts as inactive or inconclusive.

Experiments:
[1] = target: Thyrotropin-releasing hormone receptor (Homo sapiens) (UniProt P34981); test: qHTS for Small Molecule Agonists and Allosteric Enhancers of Human TRH Receptor: Validation Screen for Agonists (AID 493127;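 active means calcium activation more than 3 SD above the typical response in the agonist read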;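 further: intracellular calcium rise by fluo-8 fluorescence before TRH EC20 addition; 0% is about no effect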); settings: TRH receptor agonist cell assay; at 2 µM; stronger effect = higher value
Thyrotropin-releasing hormone receptor (Homo sapiens), sequence (P34981 whole entry, looked up): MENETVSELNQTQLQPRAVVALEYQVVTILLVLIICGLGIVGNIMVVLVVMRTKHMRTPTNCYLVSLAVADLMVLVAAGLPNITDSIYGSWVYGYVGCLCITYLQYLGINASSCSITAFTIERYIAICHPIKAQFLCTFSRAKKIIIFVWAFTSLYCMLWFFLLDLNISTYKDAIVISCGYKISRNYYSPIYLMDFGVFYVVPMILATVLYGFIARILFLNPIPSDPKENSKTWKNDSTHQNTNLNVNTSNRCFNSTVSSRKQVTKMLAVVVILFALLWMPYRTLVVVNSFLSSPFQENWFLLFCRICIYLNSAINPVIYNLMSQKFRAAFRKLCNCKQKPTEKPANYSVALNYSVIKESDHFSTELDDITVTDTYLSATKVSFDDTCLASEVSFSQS
Summary of the method: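 Compounds are added by online pintool to dye-loaded TRHR cells while fluorescence is recorded every second. A rise in calcium signal during the agonist read marks activation; a later 10 nM TRH addition (EC20) serves the separate enhancer mode.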

[2] = Nrf2 qHTS screen for inhibitors: Validation (AID 493153; active means well fitted inhibition curve with a large enough effect in the main read-out, with a control signal flat, not every such curve was filed as active); settings: A549 ARE-Fluc reporter, 18-24 h; viability change: measured here: cytotoxicity max response; luciferase luminescence, at 46.1 µM (top of the series)
Summary of the method: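 A549 ARE_Fluc, 5% FBS OPTI-MEM; cpd titration, 18-24 h, 37°C/5% CO2. Read 1: CellTiter-Fluor (Ex 405/Em 525), cytotox. Read 2: luciferase lum, Nrf2 activity.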

[3] = qHTS for Inhibitors of Cell Surface uPA Generation: Validation Assay (AID 493164); settings: mouse cells, plasminogen activation; series mostly up to 38.3 µM;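 further: RAW 264.7 macrophage cells exposed to compound for 18 h; 0% is about no effect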
Summary of the method: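 ATP-Lite luminescence read-out: ATP remains high when uPA activity-dependent LF translocation into the cytoplasm is blocked. RAW 264.7 cells, 18 h compound exposure at 37 C; 7-point titration, 2.45 nM to 38.3 uM final.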

[4] = target: Galactokinase (Homo sapiens) (UniProt P51570); test: qHTS Validation Assay for Inhibitors of Human Galactokinase (GALK) (AID 493189); settings: purified human GALK enzyme activity, qHTS 7-point titration; series mostly up to 57.5 µM; further: 0% is about no effect
Galactokinase (Homo sapiens), sequence (P51570 whole entry, looked up): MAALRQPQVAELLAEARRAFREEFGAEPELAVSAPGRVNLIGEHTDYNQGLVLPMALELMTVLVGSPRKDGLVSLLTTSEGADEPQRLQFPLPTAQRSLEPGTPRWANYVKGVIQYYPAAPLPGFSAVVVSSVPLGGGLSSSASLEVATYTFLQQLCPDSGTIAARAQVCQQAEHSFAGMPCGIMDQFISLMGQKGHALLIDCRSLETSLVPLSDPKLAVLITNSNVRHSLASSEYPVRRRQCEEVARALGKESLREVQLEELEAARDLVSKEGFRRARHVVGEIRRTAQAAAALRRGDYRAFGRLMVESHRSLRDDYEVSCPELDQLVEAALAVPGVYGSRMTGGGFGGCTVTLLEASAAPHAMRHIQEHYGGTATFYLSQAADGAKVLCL
Summary of the method: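 GALK (5 nM) with 35 uM ATP and 100 uM galactose in HEPES pH8.0, MgCl2, NaCl, DTT, BSA; 1 h at room temperature. Residual ATP read by Kinase-Glo Plus luminescence after 10 min.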

[5] = Validation screen for small molecules that induce DNA re-replication in SW480 colon adenocarcinoma cells (AID 504364); settings: DNA re-replication phenotype (high-content imaging); series mostly up to 46.1 µM; further: 0% is about no effect
Summary of the method: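 Image-based qHTS: compounds were incubated with SW480 cells for 48 hr, nuclei stained with Hoechst, and per-nucleus fluorescence intensity scanned to flag cells with excess DNA content.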

[6] = target: Peptidyl-prolyl cis-trans isomerase NIMA-interacting 1 (Homo sapiens) (UniProt Q13526); test: qHTS Validation Assay to Find Inhibitors of Pin1 (AID 504536; active means well fitted inhibition curve with a large enough effect in the polarisation, with a control signal flat, not every such curve was filed as active; the % refers to the polarisation;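 further: 0% = full Pin1 enzyme wells and -100% = no-enzyme wells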); settings: Pin1 fluorescence polarization peptide binding assay; series mostly up to 57.5 µM
Peptidyl-prolyl cis-trans isomerase NIMA-interacting 1 (Homo sapiens), sequence (Q13526 whole entry, looked up): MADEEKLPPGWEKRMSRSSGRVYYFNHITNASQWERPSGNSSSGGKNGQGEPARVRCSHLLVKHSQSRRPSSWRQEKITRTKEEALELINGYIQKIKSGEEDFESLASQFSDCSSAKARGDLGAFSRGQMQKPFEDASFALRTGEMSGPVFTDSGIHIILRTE
Summary of the method: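 Fluorescence polarization competition: compounds (titration) displace HiFluor-488-labeled Pin1-1b peptide from Pin1 (0.3 uM final) in pH 7.5 HEPES buffer with DTT, 10 min at room temperature; %Activity normalized to no-enzyme wells, curves fitted.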

[7] = target: Phosphoglycerate kinase, glycosomal (Trypanosoma brucei brucei) (UniProt P07378); test: qHTS Validation Assay to Find Inhibitors of Phosphoglycerate Kinase (AID 504547); settings: enzymatic PGK inhibition, coupled luminescence read-out; series mostly up to 57.5 µM;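 further: control wells lack PGK and mark full inhibition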
Phosphoglycerate kinase, glycosomal (Trypanosoma brucei brucei), sequence (P07378 whole entry, looked up): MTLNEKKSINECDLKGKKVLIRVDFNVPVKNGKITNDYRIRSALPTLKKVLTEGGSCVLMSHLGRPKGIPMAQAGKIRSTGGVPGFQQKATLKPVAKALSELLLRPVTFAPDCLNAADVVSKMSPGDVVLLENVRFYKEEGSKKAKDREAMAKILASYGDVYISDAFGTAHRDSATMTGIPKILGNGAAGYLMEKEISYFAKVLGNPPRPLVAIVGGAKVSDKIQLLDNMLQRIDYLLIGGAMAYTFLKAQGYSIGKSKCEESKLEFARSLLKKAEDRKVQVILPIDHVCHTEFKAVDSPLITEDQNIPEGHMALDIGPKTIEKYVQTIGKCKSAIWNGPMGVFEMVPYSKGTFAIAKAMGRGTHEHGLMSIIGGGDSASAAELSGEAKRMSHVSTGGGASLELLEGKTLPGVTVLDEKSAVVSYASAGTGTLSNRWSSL
Summary of the method: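 Compounds are pinned into the substrate/PGK mixture, and GAPDH (100nM final) is added to start the reaction by producing 1,3-BPG. After 60 minutes at room temperature, Kinase-Glo Plus is added and luminescence is measured 10 minutes later.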

[8] = target: phosphoglycerate mutase (Leishmania major) (UniProt Q4Q090); test: qHTS Validation Assay to Find Inhibitors of Phosphoglycerate Mutase (AID 504548); settings: biochemical enzyme activity; series mostly up to 57.5 µM; further: on the % scale 0 is the no-effect control and ±100 the full control effect
phosphoglycerate mutase (Leishmania major), sequence (Q4Q090 1-553): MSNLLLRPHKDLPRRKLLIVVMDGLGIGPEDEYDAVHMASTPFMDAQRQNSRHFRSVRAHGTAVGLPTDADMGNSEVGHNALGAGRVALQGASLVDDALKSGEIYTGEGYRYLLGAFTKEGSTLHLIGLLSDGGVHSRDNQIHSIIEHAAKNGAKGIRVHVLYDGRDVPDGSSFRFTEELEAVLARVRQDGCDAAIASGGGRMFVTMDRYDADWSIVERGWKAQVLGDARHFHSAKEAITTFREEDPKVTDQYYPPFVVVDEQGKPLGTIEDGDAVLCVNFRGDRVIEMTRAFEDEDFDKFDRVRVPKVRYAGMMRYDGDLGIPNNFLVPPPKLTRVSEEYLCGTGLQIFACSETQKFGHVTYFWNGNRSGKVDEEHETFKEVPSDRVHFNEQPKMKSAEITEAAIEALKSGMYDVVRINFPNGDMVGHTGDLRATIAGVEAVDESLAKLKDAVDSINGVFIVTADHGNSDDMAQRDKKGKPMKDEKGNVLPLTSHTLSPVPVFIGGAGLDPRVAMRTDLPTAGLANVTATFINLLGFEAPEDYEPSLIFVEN
Summary of the method: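 Lm PGAM at 1.25 nM final with substrate in 100 mM TEA pH 7.6, 5 mM MgCl2, 0.01% Tween-20; 45 min at room temperature. Kinase-GloPlus added, 10 min, end-point luminescence read.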

[9] = Inducers of the Endoplasmic Reticulum Stress Response (ERSR) in human glioma: Validation (AID 504836); settings: human glioma cells, ER stress response reporter; series mostly up to 38.3 µM; further: 0% is about no effect
Summary of the method: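 Stably transfected U87-MG glioma cells carrying a GRP78-based luciferase sensor; 16 h compound incubation. Luminescence end-point read 10 min after Bright-Glo addition at room temperature.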

[10] = target: Ubiquitin carboxyl-terminal hydrolase 1 (Homo sapiens) (UniProt O94782); test: Inhibitors of USP1/UAF1: Pilot qHTS (AID 504865); settings: purified USP1/UAF1, Ub-rhodamine cleavage fluorescence; series mostly up to 114 µM;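 further: rhodamine fluorescence freed from ubiquitin-rhodamine substrate followed over time; top concentration of the series differs between compounds; on the % scale 0 is the no-effect control and ±100 the full control effect; nearly all actives have a fitted effect of over 35% in size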
Ubiquitin carboxyl-terminal hydrolase 1 (Homo sapiens), sequence (O94782 whole entry, looked up): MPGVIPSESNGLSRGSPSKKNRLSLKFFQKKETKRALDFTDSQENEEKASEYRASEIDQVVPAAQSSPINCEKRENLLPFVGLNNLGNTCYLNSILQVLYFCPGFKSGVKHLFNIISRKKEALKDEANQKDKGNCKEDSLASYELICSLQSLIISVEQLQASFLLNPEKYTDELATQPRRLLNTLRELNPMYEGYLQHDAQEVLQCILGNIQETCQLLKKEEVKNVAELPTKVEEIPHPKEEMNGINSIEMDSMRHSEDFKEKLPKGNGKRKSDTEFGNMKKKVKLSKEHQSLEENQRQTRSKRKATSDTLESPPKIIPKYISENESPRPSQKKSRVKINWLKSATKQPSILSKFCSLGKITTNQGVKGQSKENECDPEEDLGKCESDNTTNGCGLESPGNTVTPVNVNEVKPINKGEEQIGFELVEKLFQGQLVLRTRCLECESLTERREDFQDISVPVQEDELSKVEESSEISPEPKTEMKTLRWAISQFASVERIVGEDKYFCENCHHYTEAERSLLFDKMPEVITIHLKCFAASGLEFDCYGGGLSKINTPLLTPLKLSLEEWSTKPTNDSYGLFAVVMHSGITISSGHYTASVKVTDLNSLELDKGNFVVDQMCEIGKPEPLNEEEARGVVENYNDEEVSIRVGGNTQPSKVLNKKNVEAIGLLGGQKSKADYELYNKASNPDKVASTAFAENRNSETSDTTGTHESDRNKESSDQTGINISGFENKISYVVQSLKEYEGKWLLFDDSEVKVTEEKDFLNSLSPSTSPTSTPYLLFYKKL
Summary of the method: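 USP1/UAF1 complex (1nM) preincubated with compound 15 min at room temperature, then Ub-Rho substrate (150nM final) added. Fluorescence read kinetically at 480/540 nm, 6 reads every 60 seconds. Buffer: 50mM HEPES pH 7.8, 0.5mM EDTA, 0.1 mg/ml BSA, 1mM TCEP, 0.01% Tween-20.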

[11] = qHTS for Inhibitors of ATXN expression: Validation of Cytotoxic Assay (AID 588349); settings: cytotoxicity counter-screen for ATXN expression inhibitors, cell viability; series mostly up to 57.1 µM; further: on the % scale 0 is the no-effect control and ±100 the full control effect
Summary of the method: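 Titrated compounds are added to cultured HEK293 cells, which are then held at 37 degrees C for 72 hr; loss of intracellular ATP, measured with CellTiter Glo, indicates toxicity.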

[12] = qHTS for Inhibitors of ATXN expression: Validation (AID 588378); settings: cell-based ATXN2 expression reporter assay, luminescence; series mostly up to 57.1 µM; further: on the % scale 0 is the no-effect control and ±100 the full control effect; nearly all actives have a fitted effect of over 75% in size
Summary of the method: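 Luminescence from an ATXN2-FFLuc reporter in HEK293 cells served as read-out after 24 h compound treatment at 37 degrees C; CellTiter-Fluor fluorescence was recorded first to assess viability.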

[13] = target: DNA dC->dU-editing enzyme APOBEC-3G (Homo sapiens) (UniProt Q9HC16); test: qHTS for inhibitors of Vif-A3G interactions: Validation (AID 588379); settings: Vif-A3G protein interaction assay; series mostly up to 46.1 µM; further: 0% is about no effect
DNA dC->dU-editing enzyme APOBEC-3G (Homo sapiens), sequence (Q9HC16 whole entry, looked up): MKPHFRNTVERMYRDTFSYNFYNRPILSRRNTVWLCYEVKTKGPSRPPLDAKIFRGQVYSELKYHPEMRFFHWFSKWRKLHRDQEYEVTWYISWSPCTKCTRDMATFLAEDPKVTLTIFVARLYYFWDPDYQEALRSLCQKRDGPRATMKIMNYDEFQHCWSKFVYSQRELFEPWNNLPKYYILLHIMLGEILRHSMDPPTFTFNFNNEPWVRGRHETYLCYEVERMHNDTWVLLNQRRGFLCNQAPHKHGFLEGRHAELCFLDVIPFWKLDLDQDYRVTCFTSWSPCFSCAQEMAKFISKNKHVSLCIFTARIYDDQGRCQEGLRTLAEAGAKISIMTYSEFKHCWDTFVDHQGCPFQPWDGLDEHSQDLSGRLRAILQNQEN
Summary of the method: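 Yellow fluorescence (Ex 488, Em 500-530) of Vif-coexpressing HeLa A3G-eYFP cells, scanned by Acumen cytometer, reports blocked A3G degradation. Cells plated at 700/well overnight at 37 deg C before compound addition, then a further overnight compound incubation at 37 deg C.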

NC(CP(=O)(O)O)C(=O)O (stereo unspecified)
-2.21%: viability change [2]
inactive: activation [1] -3.19% | outcome [2] | outcome [3] | outcome [4] | outcome [5] | outcome [6] | outcome [7] | outcome [8] | Potency [9] | Potency [10] | outcome [11] | Potency [12]

NC(CCP(=O)(O)O)C(=O)O (stereo unspecified)
inactive: activation [1] -3% | outcome [2] | outcome [3] | outcome [4] | outcome [5] | outcome [6] | outcome [7] | outcome [8] | Potency [9] | Potency [10] | outcome [11] | Potency [12]
2.18%: viability change [2]

NC(=O)CN1CC(O)CC1=O (stereo unspecified)
inactive: activation [1] 1.25% | outcome [2] | outcome [3] | outcome [4] | outcome [5] | outcome [6] | outcome [7] | outcome [8] | Potency [9] | Potency [10] | outcome [11] | Potency [12]
1.59%: viability change [2]

CN1C2CCC1CC(OC(=O)c1cc(Cl)cc(Cl)c1)C2 (stereo unspecified)
inactive: activation [1] 3.5% | outcome [2] | outcome [3] | outcome [4] | outcome [5] | outcome [6] | outcome [7] | outcome [8] | Potency [9] | Potency [10] | outcome [11]
1.01%: viability change [2]

C[C@@H]1O[C@H](C[N+](C)(C)C)C[C@H]1O
-6.13%: viability change [2]
inactive: activation [1] 20.8% | outcome [2] | outcome [3] | outcome [4] | outcome [5] | outcome [6] | outcome [7] | outcome [8] | Potency [9] | Potency [10] | outcome [11] | Potency [12]

NC(=NCCC[C@H](N)C(=O)O)N[N+](=O)[O-]
inactive: activation [1] 0.625% | outcome [2] | outcome [3] | outcome [4] | outcome [5] | outcome [6] | outcome [7] | outcome [8] | Potency [9] | Potency [10] | outcome [11] | Potency [12] | outcome [13]
3.87%: viability change [2]

c1ccc2sc(C3(N4CCCCC4)CCCCC3)cc2c1
inactive: activation [1] -13.1% | outcome [2] | outcome [3] | outcome [4] | outcome [5] | outcome [6] | outcome [7] | outcome [8] | Potency [9] | Potency [10] | outcome [11] | Potency [12] | outcome [13]
-6.89%: viability change [2]

C=CCN1CC[C@]23CCCCC2[C@H]1Cc1ccc(O)cc13 (stereo partly specified)
-5%: viability change [2]
inactive: activation [1] 2% | outcome [2] | outcome [3] | outcome [4] | outcome [5] | outcome [6] | outcome [7] | outcome [8] | Potency [9] | Potency [10] | Potency [12]

C#CCOC(=O)C1=CCCN(C)C1
inactive: activation [1] 3.19% | outcome [2] | outcome [3] | outcome [4] | outcome [5] | outcome [6] | outcome [7] | outcome [8] | Potency [9] | Potency [10] | outcome [11] | Potency [12] | outcome [13]
-2.85%: viability change [2]

NC1CCc2cc(O)c(O)cc2C1 (stereo unspecified)
10.6%: viability change [2]
inactive: activation [1] 0.75% | outcome [2] | outcome [3] | outcome [4] | outcome [5] | outcome [6] | outcome [7] | outcome [8] | Potency [9] | Potency [10] | outcome [11] | Potency [12]

O=C(O)Cc1cnc[nH]1
-0.284%: viability change [2]
inactive: activation [1] 0.875% | outcome [2] | outcome [3] | outcome [4] | outcome [5] | outcome [6] | outcome [7] | outcome [8] | Potency [9] | Potency [10] | outcome [11] | Potency [12]

Oc1ccc2c3c1O[C@H]1c4[nH]c5c(c4C[C@@]4(O)[C@@H](C2)N(CC2CC2)CC[C@]314)C[C@@]1(O)[C@H]2Cc3ccc(O)c4c3[C@@]1(CCN2CC1CC1)[C@H]5O4
0%: viability change [2]
inactive: activation [1] 0.625% | outcome [2] | outcome [3] | outcome [4] | outcome [5] | outcome [6] | outcome [7] | outcome [8] | Potency [9] | Potency [10] | Potency [12]

NC(N)=NOCCC(N)C(=O)O (stereo unspecified)
inactive: activation [1] 0.375% | outcome [2] | outcome [3] | outcome [4] | outcome [5] | outcome [6] | outcome [7] | outcome [8] | Potency [9] | Potency [10] | outcome [11] | Potency [12]
0.756%: viability change [2]

CNCCc1c[nH]c2ccc(O)cc12
1.11%: viability change [2]
inactive: activation [1] 1.06% | outcome [2] | outcome [3] | outcome [4] | outcome [5] | outcome [6] | outcome [7] | outcome [8] | Potency [9] | Potency [10] | outcome [11] | Potency [12] | outcome [13]

Cn1cnc(CCN)c1
-10.2%: viability change [2]
inactive: activation [1] 0.562% | outcome [2] | outcome [3] | outcome [4] | outcome [5] | outcome [6] | outcome [7] | outcome [8] | Potency [9] | Potency [10] | outcome [11] | Potency [12]
